The test system of assay [1] is Wnt5a (protein binding on small-molecule microarray). The assay is described as follows: small molecules binding Wnt5a protein – biophysical, small-molecule microarray, 635/667 nm fluorescence, primary screen (AID 1142).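 Also: fluorescence read at 667 nm with signal to noise per printed feature.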 To be noted: 635 nm fluorescence, higher = more signal.
A short description of assay [2]: ATP-based viability of Huh7 replicon cells – cell-based, CellTiter-Glo luminescence, basal, 48 h, cytotoxicity control for HCV replication inhibitor project, primary screen (AID 1143).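 Also: Huh7 hepatoma cells carrying a hepatitis C replication reporter with no stimulus; test concentration not given here.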 To be noted: higher = more signal, called active from +8 up or from −8 down. Background: A replicon is a self-replicating genome or part of one, used to study replication in cells.
The nature of assay [3]: Pseudomonas biofilm growth suppression – PAO1 strain, BacTiter-Glo luminescence, LB-PBS, primary screen (AID 1144). To be noted: P. aeruginosa PAO1 biofilm, 12 h, higher = more signal.
Assay [4] can be described thus: basal CRE-LacZ reporter activity in PC12 – cell-based, unstimulated, primary screen (AID 1145). The note with it: no forskolin, luminescence, 4.5 h, higher = more signal, called active from +8 up or from −8 down.
The nature of assay [5]: forskolin-driven CRE-LacZ activity in PC12 – cell-based, CRE-LacZ reporter, forskolin-stimulated, primary screen (AID 1146).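 Also: PC12 cells with 6xCRE LacZ reporter stimulated by forskolin 10 µM; beta-galactosidase reporter signal reflecting CREB driven transcription.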 To be noted: luminescence, 4.5 h, higher = more signal, called active from +8 up or from −8 down.
Assay [6] addresses Streptavidin (Streptomyces avidinii) (UniProt P22629). The assay is described as follows: compounds binding control protein streptavidin – biophysical, small-molecule microarray, 635/667 nm fluorescence, artefact control for SMM compound annotation, primary screen (AID 1147).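 Also: signal reflects streptavidin binding to arrayed compounds as a control protein.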 To be noted: higher = more signal.
A short description of assay [7]: probe aInhba binding on compound microarray – biochemical, small-molecule microarray, 635/667 nm fluorescence, primary screen (AID 1148).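 Also: score merges 667nm spot fluorescence with signal-to-noise for antibody binding to printed compounds.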 To be noted: higher = more signal.
Assay [8] concerns the target Torsin-1A (Homo sapiens) (UniProt O14656). The assay is described as follows: TOR1A wild-type binding on microarray – cell lysate, small-molecule microarray, lysate, 635/667 nm, primary screen (AID 1149). The note with it: COS7 hTOR1A-WT lysate, 635 nm fluorescence, higher = more signal.
Assay [9] has the same target. The assay can be described thus: torsin A mutant lysate binding on microarrays – cell lysate, small-molecule microarray, COS7 lysate, 635/667 nm fluorescence, primary screen (AID 1150).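 Also: score pools 667 nm emission and signal to noise measuring lysate protein binding.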 To be noted: COS7 hTOR1A mutant lysate, 635 nm fluorescence, higher = more signal.
Assay [10] has as its system Sonic hedgehog protein (Shh). The assay is described as follows: Sonic hedgehog microarray binding compounds – biochemical, small-molecule microarray, 635/667 nm fluorescence, primary screen (AID 1151).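 Also: Shh protein binding to compounds spotted on small-molecule microarray slides; score combines spot fluorescence intensity with signal-to-noise across triplicate slides.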 To be noted: 635 nm fluorescence, higher = more signal.
Assay [11] in a line: optical density shifts of acrAB sulA E. coli – strain DRC41, OD650, 48 h, E. coli filamentation inducer project, primary screen (AID 1152).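 Also: E. coli MC1000 strain DRC41 lacking acrAB efflux pump and sulA.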 The note with it: higher = more signal, called active from +8 up or from −8 down.
Assay [12] in a line: probe aLefty1 binding on compound microarray – biochemical, small-molecule microarray, 635/667 nm fluorescence, primary screen (AID 1153).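 Also: score merges spot fluorescence with signal-to-noise ratio from the scanned slide images.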 To be noted: higher = more signal.
Assay [13] is described as follows: plasmodial surface anion channel blockers, osmotic lysis – cell-based, P. falciparum Indochina, OD700, 1 h, primary screen (AID 1154). The note with it: P. falciparum Indochina infected RBC osmotic lysis, higher = more signal, called active from +8 up or from −8 down.
Assay [14] is described as follows: plasmodial surface anion channel blockers, osmotic lysis – cell-based, P. falciparum Indochina, OD700, 2 h, primary screen (AID 1155).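 Also: lysis reports solute entry through the parasite surface anion channel PSAC.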 To be noted: P. falciparum Indochina infected erythrocytes, higher = more signal, called active from +8 up or from −8 down.
A short description of assay [15]: changes in parasitized red cell lysis, either direction – P. falciparum Indochina, OD700, 3 h, PSAC antagonist project, primary screen (AID 1156). To be noted: P. falciparum-infected erythrocytes, osmotic lysis, higher = more signal, called active from +8 up or from −8 down.
The nature of assay [16]: plasmodial surface anion channel blockers, osmotic lysis – cell-based, P. falciparum Indochina, OD700, 18 h, primary screen (AID 1157). The note with it: P. falciparum Indochina infected erythrocytes, osmotic lysis OD700, 18 h; higher = more signal, called active from +8 up or from −8 down.
Assay [17] in a line: S6 kinase pathway phospho-S6 level changes – cell-based, A549, cytoblot, luminescence, serum-stimulated, primary screen (AID 1158).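 Also: serum-stimulated A549 lung adenocarcinoma cells; signal is phosphorylated S6 detected by cytoblot immunostaining with HRP secondary.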 The note with it: 5 h, higher = more signal.
For assay [18], the target named is NADPH oxidase 2 (Homo sapiens) (UniProt P04839). The assay is described as follows: compounds shifting NOX2 Amplex Red fluorescence – cell-based, HEK293-NOX2, PMA-stimulated, NOX inhibitor project, primary screen (AID 1159). Also: test concentration not given here. To be noted: 45 min, higher = more signal, called active from +8 up or from −8 down.
In assay [19] the target is NADPH oxidase 4 (Homo sapiens) (UniProt Q9NPH5). The assay is described as follows: compounds shifting NOX4 Amplex Red fluorescence – cell-based, HEK293-NOX4, tetracycline-induced, NOX inhibitor project, primary screen (AID 1160). The note with it: HEK293-NOX4, Amplex Red H2O2 fluorescence, 45 min; higher = more signal, called active from +8 up or from −8 down.
The target in assay [20] is NADPH oxidase 5 (Homo sapiens) (UniProt Q96PH1). The assay is described as follows: compounds shifting NOX5 Amplex Red fluorescence – cell-based, HEK293-NOX5, NOX inhibitor project, primary screen (AID 1161). To be noted: HEK293-NOX5, ionomycin, 45 min, higher = more signal.

Structures are written as SMILES. The source made the active and inactive calls. Unless noted, no rule for the calls is given here.

NADPH oxidase 2 (Homo sapiens), sequence (P04839 whole entry, looked up): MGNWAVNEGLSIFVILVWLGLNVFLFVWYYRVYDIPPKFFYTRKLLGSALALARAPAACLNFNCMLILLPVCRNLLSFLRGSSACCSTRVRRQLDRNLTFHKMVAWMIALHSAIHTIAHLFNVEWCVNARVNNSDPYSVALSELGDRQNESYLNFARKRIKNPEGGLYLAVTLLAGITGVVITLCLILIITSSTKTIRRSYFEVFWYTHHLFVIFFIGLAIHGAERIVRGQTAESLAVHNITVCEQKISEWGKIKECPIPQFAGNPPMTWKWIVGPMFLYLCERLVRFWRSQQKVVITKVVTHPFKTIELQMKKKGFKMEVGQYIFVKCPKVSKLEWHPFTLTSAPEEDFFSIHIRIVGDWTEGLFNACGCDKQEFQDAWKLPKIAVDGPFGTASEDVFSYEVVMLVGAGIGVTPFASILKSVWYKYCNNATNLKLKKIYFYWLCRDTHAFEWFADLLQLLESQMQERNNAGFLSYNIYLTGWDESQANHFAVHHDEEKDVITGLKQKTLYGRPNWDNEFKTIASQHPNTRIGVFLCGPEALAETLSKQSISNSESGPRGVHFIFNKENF
NADPH oxidase 4 (Homo sapiens), sequence (Q9NPH5 whole entry, looked up): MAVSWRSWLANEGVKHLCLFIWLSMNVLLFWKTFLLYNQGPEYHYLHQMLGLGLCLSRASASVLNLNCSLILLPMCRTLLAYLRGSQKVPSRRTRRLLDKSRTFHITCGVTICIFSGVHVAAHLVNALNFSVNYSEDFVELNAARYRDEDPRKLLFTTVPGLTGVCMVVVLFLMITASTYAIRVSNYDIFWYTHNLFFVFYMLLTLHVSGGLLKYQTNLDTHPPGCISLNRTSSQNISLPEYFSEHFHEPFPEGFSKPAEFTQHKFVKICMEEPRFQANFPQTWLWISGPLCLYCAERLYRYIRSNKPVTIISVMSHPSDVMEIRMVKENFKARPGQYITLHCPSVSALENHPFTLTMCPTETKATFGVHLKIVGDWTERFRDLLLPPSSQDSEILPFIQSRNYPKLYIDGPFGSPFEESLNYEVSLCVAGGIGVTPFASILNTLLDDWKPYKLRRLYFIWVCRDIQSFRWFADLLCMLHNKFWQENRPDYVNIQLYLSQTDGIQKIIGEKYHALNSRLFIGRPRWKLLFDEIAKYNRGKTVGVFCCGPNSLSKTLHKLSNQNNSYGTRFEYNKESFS
Streptavidin (Streptomyces avidinii), sequence (P22629 whole entry, looked up): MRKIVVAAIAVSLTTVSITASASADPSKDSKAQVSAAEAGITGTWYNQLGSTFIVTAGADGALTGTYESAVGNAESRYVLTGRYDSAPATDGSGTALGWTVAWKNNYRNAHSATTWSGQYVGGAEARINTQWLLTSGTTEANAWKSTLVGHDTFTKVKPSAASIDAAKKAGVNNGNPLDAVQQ
Torsin-1A (Homo sapiens), sequence (O14656 whole entry, looked up): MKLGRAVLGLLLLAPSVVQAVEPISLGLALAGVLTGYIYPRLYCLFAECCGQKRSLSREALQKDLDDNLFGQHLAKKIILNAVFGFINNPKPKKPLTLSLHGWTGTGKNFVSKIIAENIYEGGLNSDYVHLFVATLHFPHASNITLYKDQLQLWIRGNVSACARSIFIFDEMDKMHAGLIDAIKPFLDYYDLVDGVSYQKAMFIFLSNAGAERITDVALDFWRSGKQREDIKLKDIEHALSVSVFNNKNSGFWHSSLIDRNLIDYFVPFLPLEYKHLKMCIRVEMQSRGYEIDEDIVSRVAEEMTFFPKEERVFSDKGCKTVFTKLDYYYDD
NADPH oxidase 5 (Homo sapiens), sequence (Q96PH1 whole entry, looked up): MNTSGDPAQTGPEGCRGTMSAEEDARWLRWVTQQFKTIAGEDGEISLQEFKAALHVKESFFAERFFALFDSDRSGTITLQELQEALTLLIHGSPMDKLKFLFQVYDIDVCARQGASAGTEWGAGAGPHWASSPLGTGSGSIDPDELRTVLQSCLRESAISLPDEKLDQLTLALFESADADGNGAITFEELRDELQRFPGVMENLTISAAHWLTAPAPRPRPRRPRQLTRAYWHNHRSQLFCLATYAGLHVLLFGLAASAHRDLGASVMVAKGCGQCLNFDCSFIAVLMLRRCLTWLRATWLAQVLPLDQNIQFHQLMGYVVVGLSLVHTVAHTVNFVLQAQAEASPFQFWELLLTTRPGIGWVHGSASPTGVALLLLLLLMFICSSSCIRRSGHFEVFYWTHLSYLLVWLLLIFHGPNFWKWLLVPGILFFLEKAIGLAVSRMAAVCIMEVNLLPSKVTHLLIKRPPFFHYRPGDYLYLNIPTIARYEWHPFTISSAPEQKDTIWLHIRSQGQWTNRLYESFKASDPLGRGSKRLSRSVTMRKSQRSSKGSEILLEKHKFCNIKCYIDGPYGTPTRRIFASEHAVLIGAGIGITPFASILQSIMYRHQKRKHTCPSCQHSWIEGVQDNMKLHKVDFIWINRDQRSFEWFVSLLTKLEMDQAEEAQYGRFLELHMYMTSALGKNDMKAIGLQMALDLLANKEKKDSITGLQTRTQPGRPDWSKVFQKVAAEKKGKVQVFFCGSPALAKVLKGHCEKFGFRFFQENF

Consider `COc1ccc(O[C@H]2C=C[C@@H](C#Cc3ccccc3)O[C@@H]2CO)cc1`, for which the composite z-score is -0.0391 in [1]; 0.966 in assay [6]; -0.182 in assay [7]; -0.0668 in the assay with Torsin-1A (Homo sapiens) [8]; -0.0971 with Torsin-1A (Homo sapiens) [9]; 0.0864 in [10]. The compound further showed a composite z-score in assay [12] of 0.042. The z-score in assay [2] is -4.1 (inactive); in [3] it was 0.451 (inactive); in assay [4], 0.653 (inactive); in assay [5], -0.003 (inactive); in assay [11] it was 0.311 (inactive); in [13], 2.26 (inactive). For the same compound, the z-score in assay [14] was 0.323 (inactive); in assay [15], -0.24 (inactive); in [16], -0.144 (inactive); in assay [17] it was 0.297; in assay [18] it was 1.33 (inactive); in [19], -0.196 (inactive). In [20], the z-score is -0.196.
On to `CCOC(=O)[C@H](CC(C)C)NC(=O)CCC1CC(OC(=O)NCc2ccc3c(c2)OCO3)CC2(CCCC(COC(=O)NCCOC)O2)O1` (stereo not given in full), for which the composite z-score in assay [1] is -0.0334; in [6], 0.0301; in assay [7], -0.0006; in the assay with Torsin-1A (Homo sapiens) [8], -0.0402; with Torsin-1A (Homo sapiens) [9], 0.354; in [10], 1.46. In addition, the composite z-score in assay [12] is 0.292. The z-score in assay [2] is -0.413 (inactive); in [3] it was 0.211 (inactive); in assay [4], 0.56 (inactive); in [5], 0.59 (inactive); in assay [11] it was -2.3 (inactive); in assay [13] it was 1.3 (inactive). Further, the z-score in assay [14] was 0.529 (inactive); in [15], -0.535 (inactive); in [16], 0.0508 (inactive); in assay [17] it was -0.421; in assay [18] it was -0.288 (inactive); in assay [19] it was -0.0492 (inactive). For the same compound, the z-score in assay [20] worked out at 0.144.
Regarding `COC(=O)[C@H](C)NC(=O)CCC1CC(OC(=O)NCc2ccc3c(c2)OCO3)CC2(CCCC(COC(=O)NCCC(C)C)O2)O1` (stereo not given in full), the composite z-score was 0.151 in assay [1]; 0.232 in assay [6]; -0.224 in assay [7]; 0.245 with Torsin-1A (Homo sapiens) [8]; 0.593 with Torsin-1A (Homo sapiens) [9]; 1.13 in assay [10]. Further, in assay [12], the composite z-score stood at 0.0774. In addition, the z-score in assay [2] is -2.02 (inactive); in assay [3], -0.174 (inactive); in assay [4], -0.706 (inactive); in [5], -1.22 (inactive); in [11], -1.06 (inactive); in assay [13] it was 19.8 (active). For the same compound, the z-score in assay [14] is 4.71 (inactive); in [15] it was 0.3 (inactive); in assay [16], 0.638 (inactive); in [17] it was 0.392; in assay [18], 0.738 (inactive); in assay [19], 0.437 (inactive). Moreover, the z-score in assay [20] amounted to 0.284.
On to `COc1ccc(O[C@H]2C=C[C@@H](c3ccccc3)O[C@@H]2CO)cc1`, for which the composite z-score was 0.0263 in assay [1]; 0.145 in assay [6]; -0.0412 in [7]; 0.139 with Torsin-1A (Homo sapiens) [8]; 0.153 with Torsin-1A (Homo sapiens) [9]; 0.507 in assay [10]. Moreover, the composite z-score in assay [12] was -0.0501. Besides, the z-score was -1.12 (inactive) in assay [2]; 0.584 (inactive) in assay [3]; -0.617 (inactive) in assay [4]; -0.265 (inactive) in assay [5]; 0.0426 (inactive) in [11]; 2.91 (inactive) in [13]. Further, the z-score in assay [14] was 1.29 (inactive); in [15], -0.0071 (inactive); in assay [16] it was 0.64 (inactive); in [17] it was -0.781; in [18], -0.242 (inactive); in [19], -0.634 (inactive). In addition, the z-score in assay [20] is -2.07.

The record behind these values is PubChem BioAssay.
